Where a name gives a salt, the structure may show the parent alone. ± gives the standard deviation.
Legend:
Jurkat [1] = assay: mean cell size (FSC-A) relative to DMSO control (fraction of control); higher = larger cells; details: 48 h
Outline: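 Jurkat cells seeded at 600 cells/µl were incubated 1 h, then exposed for 48h to the Enzo Screen-Well FDA Approved Drug Library v2.0 at 25µM in 0.9% (v/v) final DMSO. Drugs that cut counts below 20% of controls were diluted 10-fold and retested, down to 25nM. Cell count and mean cell size (forward scatter area) were read on an Accuri C6 flow cytometer, relative to solvent-only controls. Plates held 6-12 controls; values are means of 3 biological replicates.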

Jurkat [2] = assay: cell count relative to DMSO control (fraction of control); higher = more cells (less growth inhibition); details: 48 h

Row | Compound | mean cell size (Jurkat [1]) | cell count (Jurkat [2])
1 | CC(=O)S[C@@H]1CC2=CC(=O)CC[C@]2(C)[C@H]2CC[C@@]3(C)[C@@H](CC[C@@]34CCC(=O)O4)[C@H]12 [Spironolactone] (concentration: 25 µM) | 1.01 ± 0.062 | 0.455 ± 0.032
2 | CCCCCOc1ccc(-c2cc(-c3ccc(C(=O)N[C@H]4C[C@@H](O)[C@@H](O)NC(=O)[C@@H]5[C@@H](O)[C@@H](C)CN5C(=O)[C@H]([C@H](O)CC(N)=O)NC(=O)[C@H]([C@H](O)[C@@H](O)c5ccc(O)c(OS(=O)(=O)O)c5)NC(=O)[C@@H]5C[C@@H](O)CN5C(=O)[C@H]([C@@H](C)O)NC4=O)cc3)no2)cc1 [Micafungin] (concentration: 25 µM) | 0.993 ± 0.031 | 0.52 ± 0.081
3 | Nc1ccn([C@H]2CC[C@@H](CO)O2)c(=O)n1 [Zalcitabine (2',3'-Dideoxycytidine)] (concentration: 25 µM) | 1.31 ± 0.061 | 0.336 ± 0.073
4 | CCCc1nc2c(C)cc(-c3nc4ccccc4n3C)cc2n1Cc1ccc(-c2ccccc2C(=O)O)cc1 [Telmisartan] (concentration: 25 µM) | 0.951 ± 0.032 | 0.725 ± 0.051
5 | NC[C@H](O)c1ccc(O)c(O)c1 [Norepinephrine Bitartrate Monohydrate] (concentration: 25 µM) | 0.967 ± 0.024 | 0.658 ± 0.17
6 | NC[C@H]1CC[C@H](C(=O)O)CC1 [Tranexamic Acid] (concentration: 25 µM) | 0.961 ± 0.051 | 0.542 ± 0.14
7 | CN(C/C=C/c1ccccc1)Cc1cccc2ccccc12 [Naftifine·HCl] (concentration: 25 µM) | 0.956 ± 0.028 | 0.848 ± 0.089
8 | CN(C)CCC=C1c2ccccc2CCc2ccccc21 [Amitriptyline·HCl] (concentration: 25 µM) | 0.915 ± 0.037 | 0.798 ± 0.033
9 | C[C@H]1C[C@H]2[C@@H]3CCC4=CC(=O)C=C[C@]4(C)[C@@]3(F)[C@@H](O)C[C@]2(C)[C@@]1(O)C(=O)CO [Betamethasone] (concentration: 25 µM) | 0.914 ± 0.018 | 0.764 ± 0.084
10 | C[C@H]1[C@H](NC(=O)/C(=N\OC(C)(C)C(=O)O)c2csc(N)n2)C(=O)N1S(=O)(=O)O [Aztreonam] (concentration: 25 µM) | 0.927 ± 0.022 | 0.64 ± 0.086
11 | CCCCCCCCc1ccc(CCC(N)(CO)CO)cc1 [Fingolimod] (concentration: 25 µM) | 1.03 ± 0.035 | 0.953 ± 0.12
12 | CCC1=C(C)CN(C(=O)NCCc2ccc(S(=O)(=O)NC(=O)N[C@H]3CC[C@H](C)CC3)cc2)C1=O [Glimepiride] (concentration: 25 µM) | 0.94 ± 0.02 | 0.859 ± 0.076
13 | CN(C)CCCN1c2ccccc2CCc2ccc(Cl)cc21 [Clomipramine·HCl] (concentration: 25 µM) | 0.961 ± 0.035 | 0.4539 ± 0.0031
14 | CC(C)NCC(O)c1ccc(O)c(O)c1 (racemic) [(±) Isoproterenol·HCl] (concentration: 25 µM) | 0.981 ± 0.047 | 0.659 ± 0.0053
15 | COc1cc([C@@H]2c3cc4c(cc3[C@@H](O[C@@H]3O[C@@H]5CO[C@@H](c6cccs6)O[C@H]5[C@H](O)[C@H]3O)[C@H]3COC(=O)[C@H]23)OCO4)cc(OC)c1O [Teniposide] (concentration: 25 nM) | 1.25 ± 0.033 | 0.478 ± 0.044
16 | CC(C)C[C@H](NC(=O)[C@@H](Cc1c[nH]c2ccccc12)NC(=O)[C@H](Cc1ccc(O)cc1)NC(=O)[C@H](CO)NC(=O)[C@H](Cc1c[nH]c2ccccc12)NC(=O)[C@H](Cc1cnc[nH]1)NC(=O)[C@@H]1CCC(=O)N1)C(=O)N[C@@H](CCCN=C(N)N)C(=O)N1CCC[C@H]1C(=O)NCC(N)=O [Triptorelin Acetate] (concentration: 25 µM) | 0.997 ± 0.014 | 0.458 ± 0.081
17 | NNC(=O)c1ccncc1 [Isoniazid] (concentration: 25 µM) | 0.969 ± 0.022 | 0.925 ± 0.019
18 | O=c1n(CCCN2CCN(c3cccc(Cl)c3)CC2)nc2ccccn12 [Trazodone·HCl] (concentration: 25 µM) | 0.967 ± 0.045 | 0.878 ± 0.048
19 | Cc1ccc(-c2cc(C(F)(F)F)nn2-c2ccc(S(N)(=O)=O)cc2)cc1 [Celecoxib] (concentration: 25 µM) | 0.966 ± 0.029 | 0.514 ± 0.11

Row | Compound | mean cell size (Jurkat [1]) | cell count (Jurkat [2])
20 | C[C@@H](NCCCc1cccc(C(F)(F)F)c1)c1cccc2ccccc12 [Cinacalcet·HCl] (concentration: 25 µM) | 1.03 ± 0.051 | 0.577 ± 0.089
21 | CCOC(=O)[C@H](CCc1ccccc1)N[C@@H](C)C(=O)N1[C@H](C(=O)O)C[C@@H]2CCC[C@@H]21 [Ramipril] (concentration: 25 µM) | 1.01 ± 0.029 | 0.965 ± 0.031
22 | CN(C)/N=N/c1[nH]cnc1C(N)=O [Dacarbazine] (concentration: 25 µM) | 0.981 ± 0.048 | 0.836 ± 0.093
23 | CC(=O)NS(=O)(=O)c1ccc(N)cc1 [Sulfacetamide·Na] (concentration: 25 µM) | 0.951 ± 0.038 | 0.78 ± 0.07
24 | CNC[C@H](O)c1cccc(O)c1 [Phenylephrine] (concentration: 25 µM) | 0.999 ± 0.036 | 0.873 ± 0.15
25 | O=C(O)c1cn(C2CC2)c2cc(N3CCNCC3)c(F)cc2c1=O [Ciprofloxacin] (concentration: 25 µM) | 0.9157 ± 0.008 | 1.04 ± 0.13
26 | NC[C@H]1O[C@H](O[C@H]2[C@H](O)[C@@H](O[C@H]3O[C@H](CO)[C@@H](O)[C@H](N)[C@H]3O)[C@H](N)C[C@@H]2N)[C@H](N)C[C@@H]1O [Tobramycin] (concentration: 25 µM) | 1.01 ± 0.054 | 0.65 ± 0.082
27 | O=C(O)c1ccc(-n2nc(-c3ccccc3O)nc2-c2ccccc2O)cc1 [Deferasirox] (concentration: 2.5 µM) | 1.07 ± 0.021 | 0.636 ± 0.039
28 | OCc1cc(C(O)CNCCCCCCOCCCCc2ccccc2)ccc1O (stereo unspecified) [Salmeterol] (concentration: 25 µM) | 0.927 ± 0.023 | 0.669 ± 0.042
29 | Cc1c(OCC(F)(F)F)ccnc1C[S+]([O-])c1nc2ccccc2[nH]1 (stereo unspecified) [Lansoprazole] (concentration: 25 µM) | 0.927 ± 0.027 | 0.617 ± 0.01
30 | C[C@]12CCC3=C4CCC(=O)C=C4CC[C@H]3[C@@H]1CC[C@@]2(O)CC#N [Dienogest] (concentration: 25 µM) | 0.963 ± 0.035 | 0.827 ± 0.15
31 | CC(C)C(=O)OCC(=O)[C@@]12O[C@H](C3CCCCC3)O[C@@H]1C[C@H]1[C@@H]3CCC4=CC(=O)C=C[C@]4(C)[C@H]3[C@@H](O)C[C@@]12C [Ciclesonide] (concentration: 2.5 µM) | 0.9714 ± 0.0087 | 0.838 ± 0.08
32 | CCOC(=O)C1=C[C@@H](OC(CC)CC)[C@H](NC(C)=O)[C@@H](N)C1 [Oseltamivir Phosphate] (concentration: 25 µM) | 0.932 ± 0.023 | 0.939 ± 0.075
33 | CO[C@@]1(NC(=O)C2SC(=C(C(N)=O)C(=O)O)S2)C(=O)N2C(C(=O)O)=C(CSc3nnnn3C)CS[C@@H]21 (stereo partly specified) [Cefotetan Disodium] (concentration: 25 µM) | 0.951 ± 0.017 | 0.831 ± 0.075
34 | CCCCS(=O)(=O)N[C@@H](Cc1ccc(OCCCCC2CCNCC2)cc1)C(=O)O [Tirofiban·HCl] (concentration: 25 µM) | 0.937 ± 0.023 | 1.01 ± 0.08
35 | CO/N=C(\C(=O)N[C@@H]1C(=O)N2C(C(=O)O)=CCS[C@H]12)c1csc(N)n1 [Ceftizoxim·Na] (concentration: 25 µM) | 0.95 ± 0.016 | 1.09 ± 0.073
36 | CCc1ccc(CCOc2ccc(CC3SC(=O)NC3=O)cc2)nc1 (stereo unspecified) [Pioglitazone·HCl] (concentration: 25 µM) | 0.966 ± 0.039 | 0.906 ± 0.16
37 | N=C(N)N [Guanidine·HCl] (concentration: 25 µM) | 0.94 ± 0.018 | 1.02 ± 0.096
38 | CC(=O)NCCCS(=O)(=O)O [Acamprosate] (concentration: 25 µM) | 1.05 ± 0.062 | 0.933 ± 0.097

From the supplement of paper PMC4709259
